# Screening results from PubChem BioAssay.
# This is a sample that favours compounds with a hit; in the whole collection about 32% have one here.
# PostGolgi yeast = growth inhibition of a yeast mutant, post-Golgi transport screen. actives 0.9% (n = 98,000). post-Golgi transport phenotypic cell assay. inhibition, % at 10 µM. AID 739;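 note: yeast cells grown in 1536-well plates; yeast grown about 18 h at 30C before absorbance read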
# CYP2C9 act = increases human cytochrome P450 2C9 activity; P11712; recombinant CYP2C9, luciferin-H conversion, luminescence; active compounds read high; factor 1 = untreated enzyme, 0 = blocked; activation factor at 5 µM; actives 1.4% (n = 96,000); AID 1024;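 active = activation factor of 2 or more for CYP2C9 at a 5 µM dose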;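 note: 0 = sulfaphenazole-blocked wells and 1 = vehicle-only wells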
# CYP2C9 inhib = inhibitors of human CYP2C9 | P11712 | CYP2C9 Supersomes, luciferin-H conversion, luminescence | inhibition, % at 5 µM | actives 20% (n = 96,000);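 active = blocking of liver enzyme CYP2C9 beyond about 50% at 5 µM, limit read from the data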
# PostGolgi ctrl = growth of the yeast control strain, post-Golgi counter-screen; actives 5% (n = 98,000); efflux-deficient yeast background strain, growth absorbance A615, 16 h; inhibition, % at 10 µM
# CYP2C19 activ = activators of human cytochrome P450 2C19; P33261; 96,000 tested, under 10 active; activation factor at 5 µM; recombinant CYP2C19, luciferin-H EGE luminescence; active compounds read high; 0 = fully inhibited enzyme, 1 = untreated enzyme; AID 1025;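 active = activation factor of at least 2 at 5 µM in the primary screen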;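 note: 0 = wells with 2.5 mM tranylcypromine and 1 = vehicle-only wells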
# Target sequence (P33261 whole entry, looked up): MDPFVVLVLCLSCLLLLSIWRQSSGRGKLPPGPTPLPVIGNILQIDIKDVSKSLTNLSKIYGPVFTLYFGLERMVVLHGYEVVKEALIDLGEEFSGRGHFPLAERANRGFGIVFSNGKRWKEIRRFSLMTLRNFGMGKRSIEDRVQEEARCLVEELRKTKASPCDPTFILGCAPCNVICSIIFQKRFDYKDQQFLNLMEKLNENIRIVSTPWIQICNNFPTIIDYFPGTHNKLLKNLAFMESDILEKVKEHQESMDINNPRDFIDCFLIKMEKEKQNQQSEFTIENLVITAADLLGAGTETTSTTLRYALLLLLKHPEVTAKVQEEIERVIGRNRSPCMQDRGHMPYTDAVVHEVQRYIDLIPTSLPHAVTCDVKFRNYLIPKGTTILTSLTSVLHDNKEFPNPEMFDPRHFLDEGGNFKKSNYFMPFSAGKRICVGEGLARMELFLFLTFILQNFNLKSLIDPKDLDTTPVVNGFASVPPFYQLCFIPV
# CYP2C19 inh = inhibitors of human CYP2C19; P33261; actives 21% (n = 96,000); inhibition, % at 5 µM; AID 778; CYP2C19 Supersomes, luciferin-H EGE luminescence, 30 min;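 active = CYP2C19 inhibition above a set limit at 5 µM in the primary screen, cut at about 50% in these data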;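 note: plate controls were negative control wells for no effect and 2.5 mM tranylcypromine positive control for full effect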
# Active calls of the source: *; . = no result given. Cut-off read from the data, not from the text of the source, unless noted: active = inhibition above about 30%; inactive = the rest.
SMILES,PostGolgi yeast,CYP2C9 act,CYP2C9 inhib,PostGolgi ctrl,CYP2C19 activ,CYP2C19 inh
Clc1ccc(Nc2ccc(-n3ccnc3)nn2)cc1Cl,8.6,0,98.7*,34.3*,0,99.7*
CC(C(=O)N1CCCCC1)N1C(=O)c2ccccc2C1=O (stereo unspecified),-2.5,1.1,-11.0,11.5,1.1,-10.3
CSCCC1NC2(C(=O)Nc3c(Cl)cccc32)[C@@H]2C(=O)N(C3CCCC3)C(=O)[C@H]12 (stereo partly specified),-5.6,0.9,12.0,8.1,0.8,20.4
COc1ccc(N(Cc2cc(=O)[nH]c3ccccc23)C(=O)c2ccco2)cc1,-4.8,0.4,62.7*,3.0,0.9,5.2
CCOC(=O)c1c(NC(=O)CSc2n[nH]c(-c3ccco3)n2)sc(C)c1C,1.2,0.1,88.3*,12.1,0.6,36.7
Cn1c(=O)c2c(nc(N3CCc4ccccc4C3)n2Cc2ccc(Br)cc2)n(C)c1=O,-4.6,0.8,18.8,26.8,0.9,9.3
O=C(CC1Oc2ccccc2NC1=O)NCc1ccccc1 (stereo unspecified),-5.8,2*,-99.6,14.6,0.3,65.8*
CN(C(=O)COc1cc(=O)n(C)c2ccccc12)c1cccc(Cl)c1,-2.6,0.8,18.8,14.1,0.8,16.9
CC(C)c1ccc(C(=O)CSc2n[nH]c(-c3ccncc3)n2)cc1,95.4*,0.1,94.3*,62.5*,0.1,92.6*
Cc1cc(NC(=O)CCC(=O)N(CC(=O)NC2CCCC2)Cc2ccccc2Cl)no1,-2.2,0.4,57.5*,-7.2,0.6,41.1
Cc1ccc2c(c1)N=C(c1ccc(Cl)cc1)CO2,-4.6,0.9,13.5,-4.9,0.9,14.9
CCOCCCn1c(=S)[nH]c2cc3c(cc2c1=O)OCO3,11.3,0.5,47.5,7.0,0.3,67.6*
CN1CCN(c2nc(-c3ccco3)cc(C(F)(F)F)n2)CC1,8.6,0.9,13.5,0.9,0.9,12.6
CC(=O)N1CCN=C1SCc1ccccc1Cl,-13.2,2.6*,-161.9,6.7,0.6,41.2
CN(C)/C=C(/C#N)C(=O)c1cccc(Oc2ccc(C(C)(C)C)cc2)c1,2.7,0.5,49.8,50.4*,0.2,77.5*
CCOC(=O)N1CCN(C(=O)Cc2ccc(Cl)cc2)CC1,5.3,0.4,64.4*,4.9,0.5,54.0*
CCC(=O)c1ccc(OCCN2CCOCC2)cc1,2.3,1.1,-10.3,6.7,1,-4.1
CN(CC(=O)NCCN1CCN(Cc2ccccc2)CC1)S(=O)(=O)c1cccc2nsnc12,-3.1,1.1,-5.3,3.6,1.1,-5.9
CCOc1ccccc1C(=O)N1CCN(c2cccc(Cl)c2)CC1,-0.8,0.3,69.6*,13.3,0.3,66.7*
C/C=C/COC(=O)c1[nH]c2c(c1C)C(=O)CC(c1ccco1)C2 (stereo unspecified),2.2,0.6,38.9,18.9,0.8,19.5
O=S(=O)(NCc1ccc(Cl)cc1)c1cnc[nH]1,4.3,0,95.1*,3.9,0.2,78.2*
Cc1cccc(NS(=O)(=O)c2c(C)n[nH]c2C)c1,7.5,0.2,79.0*,26.7,0.3,68.3*
COc1ccc(N(CC(=O)Nc2ccc(OC)c(Cl)c2)S(=O)(=O)c2c(C)noc2C)cc1,2.3,1,-0.5,6.9,1,2.8
C=C(C)Cn1c(CCNC(=O)CCC)nc2ccccc21,4.2,1,-2.3,-5.3,0.6,37.2
CC(NC(=O)C1CCC(=O)N1Cc1ccc(F)cc1)c1ccc2c(c1)OCCO2 (stereo unspecified),-0.9,0.9,12.7,-11.0,1,1.5
SMILES,PostGolgi yeast,CYP2C9 act,CYP2C9 inhib,PostGolgi ctrl,CYP2C19 activ,CYP2C19 inh
Cc1cc(C)n2c(SCc3ccc(C#N)cc3)nnc2n1,8.5,1,-1.7,-5.9,0.5,45.2
COc1cc(-c2nnc(SCC(=O)Nc3cc(C)on3)n2C)cc(OC)c1O,6.7,1,-1.6,16.2,1,4.9
Cc1ccc(C2N(c3ccc(F)cc3)C(=O)C3CCCN32)cc1 (stereo unspecified),-17.9,0.7,31.8,11.0,0.5,50.1*
CCOc1ccc(N(C)S(=O)(=O)c2ccc3[nH]cc(C(=O)NCC4CCCO4)c(=O)c3c2)cc1 (stereo unspecified),-8.9,0.3,73.5*,-0.9,0.8,23.6
CCS(=O)(=O)CCSc1nc2ccccc2s1,0.0,1.5,-49.4,4.7,0.3,71.9*
O=c1c2c3c(sc2n(CCN2CCCC2)c(=O)n1Cc1ccco1)CCCCC3,6.2,0.5,52.2*,5.9,0.6,35.6
Clc1ccccc1-c1nnc2sc(-c3ccncc3)nn12,3.0,0.7,34.5,3.0,0.2,80.5*
CCOC(=O)c1c(C)n(CCNC(C)=O)c2ccc(O)cc12,3.9,0.6,44.2,-4.7,0.4,60.4*
Cn1c(=O)[nH]c(=O)c2c1nc(Br)n2CCCO,-1.8,0.5,46.5,8.3,1,-2.1
Cc1nn(Cc2n[nH]c(=S)n2Cc2ccccc2)c(C)c1Cl,-7.4,0.8,20.9,5.8,0.5,53.2*
Cc1cnn(C(=S)NCCc2ccccc2)c1,-3.8,0.7,29.2,-6.6,0.2,84.3*
CC1(C)Cc2c(c(-c3ccccc3)nc(N3CCOCC3)c2C(N)=O)CO1,-3.2,0.8,23.3,-9.4,1,-0.9
COC(=O)C1CN(S(=O)(=O)c2ccccc2)CCN1S(=O)(=O)c1ccccc1 (stereo unspecified),-0.6,0.3,73.5*,6.8,0,97.9*
O=C(c1cc(-c2ccncc2)nc2ccccc12)N1CCN(c2ccc(N3CCOCC3)nn2)CC1,1.5,0.3,68.0*,5.5,0.6,37.9
CNC(=O)CCn1nc(-c2ccccc2)c2ccccc2c1=O,22.2,0.9,11.9,3.9,0.8,20.7
Cc1ccc(C(=O)NCCCn2ccnc2)cn1,-5.8,0.9,9.7,0.6,0.6,35.4
C/C(=N/Nc1nc(-c2ccc(Cl)cc2)cs1)c1cccs1,15.3,0.5,48.2,16.7,0.8,22.3
CCOc1ccc(-c2nc(C#N)c(N3CCCCCC3)o2)cc1,-3.5,0.2,76.1*,18.1,1.1,-5.8
CSCC[C@H](NC(=O)OC(C)(C)C)c1nnc(SCc2cccc(F)c2)o1,14.4,0.3,69.0*,5.9,0.2,80.0*
O=C(COc1ccc(-n2cnnn2)cc1)N1CCN(c2ccc(F)cc2)CC1,-4.5,1,2.1,4.8,1,-2.4
Cc1cc(C)n(C(=O)C23CC4CC(CC(C4)C2)C3)n1,-11.6,1,3.1,-0.7,1,-3.4
CC(=O)Nc1ccc(NC(=O)CN(c2cccc(C)c2)S(C)(=O)=O)cc1,-4.0,0.8,19.2,11.8,0.5,52.2*
